Data as given in PubChem BioAssay AID1463 (National Center for Advancing Translational Sciences (NCATS), 2008).
Screen size: about 280,000 compounds; about 2,600 (0.93%) were called active. Another 8% or so got no clear call; they are omitted. Calls follow the shape of the dose curve; as a rule, active = well fitted curve in the direction sought with a large enough effect; inconclusive = small, poorly fitted or top-dose-only effect; inactive = flat fitted curve, though single readings scatter. The list comes from a sample in which actives are over-represented; it also holds similar structures and randomly drawn compounds. Entries that show only a call come without a potency.

Assay: Counterscreen qHTS for Inhibitors of Tau Fibril Formation, Fluorescence Polarization; also: nearly all actives have a fitted effect of over 55% in size
Details: tau K18 P301L Alexa594 fluorescence, heparin fibrillization; series mostly up to 57.7 µM
Procedure, shortened: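 Human tau K18 P301L (15 uM unlabeled, 0.24 uM Alexa 594-labeled) in 100 mM sodium acetate pH 7 with 20 uM heparin, 6 hr at 37 C. ThT 30 uM added, 1 hr ambient; Alexa 594 FP and total fluorescence read at 555/632 nm.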
Potency is read from the fitted curve at half-maximal effect; tags tell the direction and shape of the fitted curve or compound fluorescence and quenching.

| Structure (SMILES) | Potency |
| --- | --- |
| Cc1ccc(-c2csc(NC(=O)c3cnccn3)n2)cc1C | inactive |
| O=C(O)c1ccc(NC(=O)c2cn(-c3ccccc3)nc2-c2ccc(Cl)cc2)cc1 | inactive |
| Nc1nc(SCc2ccccc2Cl)n[nH]1 | inactive |
| COc1ccccc1Cc1nc2ccccc2nc1SCC(=O)N1CCCc2ccccc21 | inactive |
| CCOC(=O)c1ccc(CSc2nnc3cc(C)c4ccccc4n23)cc1 | inactive |
| CCn1c(-c2cc(OC)ccc2OC)csc1=Nc1c(C)n(C)n(-c2ccccc2)c1=O | inactive |
| O=S(=O)(c1ccc2nc(N3CCN(c4cccc(Cl)c4)CC3)ccc2c1)N1CCCCC1 | inactive |
| COc1ccc(-c2c(C)cc3oc(=O)cc(-c4ccccc4)c3c2C)cc1F | inactive |
| S=C(NCCc1ccccc1)N1CCCCC1 | inactive |
| COc1ccc2c(C)c(CCC(=O)NCc3ccc(OC)c(OC)c3)c(=O)oc2c1 | inactive |
| COc1ccc(-c2cc(-c3ccc(N)cc3)nc(N)c2C#N)cc1OC | 28.2 µM [quencher] (active) |
| O=c1cc(O)nc(SCc2ccccc2Cl)[nH]1 | inactive |
| O=C(NCCc1ccccc1)c1cnc2sc(N3CCCC3)nn2c1=O | inactive |
| COc1ccc(CNC(=O)c2cc3cccc(OC)c3oc2=O)cc1 | inactive |
| CCCN1CCN(CCCNC(=O)c2ccc3nc(Cc4ccccc4)oc3c2)CC1 | inactive |
| CN(C)CCCn1c(-c2ccc(Cl)cc2)csc1=Nc1ccccc1 | inactive |
| Cc1ccc(C(=O)NNC(=O)c2cc3cc4ccccc4nc3s2)cc1 | inactive |
| O=C(Cc1ccc(Cl)cc1)NCC(c1cccs1)S(=O)(=O)c1ccc(Cl)cc1 (centres undefined) | inactive |
| CCOC(=O)c1ccc(NC(=O)CCS(=O)(=O)c2ccc(C)cc2)cc1 | inactive |
| O=C(Nc1nc(-c2ccc(-c3ccccc3)cc2)cs1)c1cnccn1 | inactive |
| COc1ccc(Cl)cc1N(C)C(=O)c1cc2c(=O)oc3ccc(C)cc3c2s1 | inactive |
| COc1ccc(NC(=O)c2c(SC)nsc2SC)cc1 | inactive |
| O=C(CSc1nc2ccccc2s1)Nc1ccc(C(=O)O)cc1 | inactive |
| Nc1ccc(N=Nc2ccccc2Cl)c(N)n1 | 15.8 µM [quencher] (active) |
| O=C(O)c1ccc2c(c1)N(Cc1ccc(F)cc1)C(=O)c1ccccc1S2=O (centres undefined) | inactive |

| Structure (SMILES) | Potency |
| --- | --- |
| CCOC(=O)C1=C(C)NC(SC)=NC1c1ccccc1 (centres undefined) | inactive |
| Cc1ccc2[nH]cc(CCCN3C(=O)c4ccccc4C3=O)c2c1 | 25.1 µM [quencher] (active) |
| Cc1ccc(C(=O)NCCSc2c(C)[nH]c3ccccc23)cc1C | 12.6 µM [quencher] (active) |
| CC(=O)Nc1ccc(NC(=O)C2CCCN(S(=O)(=O)c3ccc4c(c3)CCCC(=O)N4)C2)cc1 (centres undefined) | inactive |
| COc1ccc(C(=O)Nc2ccc3nc(N4CCCCC4)cc(C)c3c2)cc1OC | 10 µM [quencher] (active) |
| Oc1ccc(N=Cc2sc3ccccc3c2Cl)cc1 | 10 µM [quencher] (active) |
| CCCCS(=O)(=O)c1oc(-c2cccs2)nc1S(=O)(=O)c1ccccc1 | inactive |
| O=C(CC(c1cccs1)N1Cc2ccccc2C1=O)Nc1ccc(F)c(F)c1 (centres undefined) | inactive |
| COc1ccc(S(=O)(=O)c2cn(C)c3cc(N4CCCCC4)c(F)cc3c2=O)cc1 | inactive |
| CCOc1ccc(-c2n[nH]c(C)c2-c2ccccn2)c(O)c1 | inactive |
| O=C1CN(C(=O)Nc2ccccc2C(F)(F)F)C(c2ccccc2)c2c(sc3c2CCCC3)N1 (centres undefined) | inactive |
| Cc1cc(Nc2ccccc2)n(C(=O)c2ccc(N)cc2)n1 | 25.1 µM [quencher] (active) |
| Cc1ccc(C2CCN(C(=O)c3cnn(-c4ccccc4Cl)c3C3CCN(C(=O)OC(C)(C)C)CC3)C2)cc1 (centres undefined) | inactive |
| O=C1CCN(C(=S)NCCc2ccccc2)CC1 | inactive |
| COc1ccc(-c2csc(NC(=O)COC(=O)c3ccc(Br)o3)n2)cc1 | inactive |
| CN=c1scc(-c2cc(OC)ccc2OC)n1/N=C/c1c(C)[nH]c2ccccc12 | 12.6 µM [quencher] (active) |
| O=C(Nc1c2c(nc3ccccc13)CCCC2)c1ccccc1Br | inactive |
| COc1ccccc1-c1n[nH]c2c1[C@H](C)CC[C@H]2C(C)C | inactive |
| COC(=O)c1[nH]c2ccccc2c1NS(=O)(=O)c1ccc(OC)cc1OC | inactive |
| CCOc1ccc(N(CC)C(=O)c2noc3c2COc2ccc(C)cc2-3)cc1 | inactive |
| CN(C)c1ccc(C(CNC(=O)c2ccc(F)cc2)c2c[nH]c3ccccc23)cc1 (centres undefined) | 25.1 µM [quencher] (active) |
| Cc1nn(CC(=O)NCCc2ccccc2)c(=O)c2c1sc1ccccc12 | inactive |
| CNC(=O)c1ccc2nc(NC(C)=O)sc2c1 | inactive |
| CC(=O)Nc1ccc(NC(=O)CSc2ncnc3c2cnn3Cc2ccccc2)cc1 | inactive |
